Records with an inconclusive call do not appear. Activity calls are given as the source filed them. Unless noted, calls follow the shape of the full dose curve.
% is scaled to controls: 0 for no effect and ±100 for the full control effect.

One test is described as follows: qHTS assay to identify small molecule antagonists of the progesterone receptor (PR) signaling pathway - cell viability counter screen (AID 1346798; active = well fitted cell-killing curve with a large enough effect in the repeat runs; also: nearly all actives have a fitted effect of over 50% in size). To be noted: PR-UAS-bla HEK293T viability, CellTiter-Glo luminescence, 16 h; series mostly up to 92.4 µM. In short, it runs like this: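 Viability was determined by ATP-based luminescence (CellTiter-Glo) in PR-UAS-bla HEK293T cells cultured in 2% charcoal-stripped serum and incubated 16 hr with compounds under R5020 stimulation.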
For orientation: In qHTS, concentration-response curves come from the screen itself.
As for `Fc1ccccc1`, the molecule was called inactive.

For `CC1=C(O)C(=O)C(C)O1` (stereo not drawn), the outcome was inactive.

In the case of `C/C(CC(C)C)=N\O`, the outcome was inactive.

`O=C(Cn1ccnc1[N+](=O)[O-])NCc1ccccc1`: the molecule was classed as inactive.

As to `CC1(C)Oc2ccc(C#N)cc2[C@@H](N2CCCC2=O)[C@@H]1O`, the outcome was inactive.

For the molecule `[O]=[Mo](=[O])=[O]`, the activity change, negative = cytotoxicity is 2.8% [at 18.9 µM] (inactive).

`CCCCOCC(C)O` (stereo not drawn): the molecule was called inactive.

With `CCC(C)C(=O)OCCc1ccccc1` (stereo not drawn), the call was inactive.

In the case of `COC(C)(OC)OC`, the call was inactive.

The next test in a line: qHTS assay to identify small molecule agonists of the progesterone receptor (PR) signaling pathway - cell viability counter screen (AID 1346799). Also: nearly all actives have a fitted effect of over 45% in size. To be noted: PR-UAS-bla HEK293T viability, CellTiter-Glo luminescence, 16 h; series mostly up to 92.4 µM. In short, it runs like this:
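Viability was scored by ATP luminescence (CellTiter-Glo, 30 min, room temperature) in the same wells used for the reporter readout, after 16 hr compound exposure of PR-UAS-bla HEK293T cells.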
On to `OC1OCCOC1O` (stereo not drawn), for which the molecule was called inactive.

On to `CC(C)(CO)C(O)C(=O)NCCCO` (stereo not drawn), for which the outcome was inactive.

As for `CCC(C)C(C)=O` (stereo not drawn), the call was inactive.

With `Cc1ccccc1C(N)=O`, the result was inactive.

For the molecule `CCCc1ccc(O)cc1`, the call was inactive.

Regarding `CCc1occc(=O)c1O`, the molecule was called inactive.

For `CC1(C)CC(OC(=O)CCCCCCCCC(=O)OC2CC(C)(C)NC(C)(C)C2)CC(C)(C)N1`, the activity change, negative = cytotoxicity is 0.742% [at 19 µM] (inactive).

As for `CC1CC(=O)CC(C)(C)C1` (stereo not drawn), the call was inactive.

As to `CCCCOC(=O)C(C)O` (stereo not drawn), the molecule was called inactive.

As to `CC1CCc2c(N3CCC(O)CC3)c(F)cc3c(=O)c(C(=O)O)cn1c23` (stereo not drawn), the molecule was classed as inactive.

As to `COP(=O)(O)OP(=O)(O)OC`, the call was inactive.

Turning to `CCCC(=O)Nc1ccc(OCC(O)CNC(C)C)c(C(C)=O)c1` (stereo not drawn), the call was inactive.

For the molecule `CN(C)C(C)(C)CO`, the molecule was called inactive.

Turning to `CC(C)Nc1ccccc1`, the outcome was inactive.

Consider `C=CC/C=C/C`, for which the molecule was called inactive.

Consider `COc1ccc2c(c1)c1c3n2CCN(C)C3=NCC1`, for which the outcome was inactive.

Consider `CN(C)CCOC(=O)C(c1ccccc1)C1(O)CCCC1` (stereo not drawn), for which the molecule was classed as inactive.

With `COC(=O)c1cc(Cl)cc(Cl)c1`, the molecule was classed as inactive.

`CC1(C)[C@H]2CC[C@](C)(C2)[C@H]1O`: the outcome was inactive.

These data come from PubChem BioAssay (Tox21).
